The subject of assay [1] is Wnt5a (protein binding on small-molecule microarray). In words: small molecules binding Wnt5a protein – biophysical, small-molecule microarray, 635/667 nm fluorescence, primary screen (AID 1142).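 Note: fluorescence read at 667 nm with signal to noise per printed feature.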 The following applies: 635 nm fluorescence, higher = more signal.
Assay [2] is described as follows: ATP-based viability of Huh7 replicon cells – cell-based, CellTiter-Glo luminescence, basal, 48 h, cytotoxicity control for HCV replication inhibitor project, primary screen (AID 1143).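 Note: Huh7 hepatoma cells carrying a hepatitis C replication reporter with no stimulus; test concentration not given here.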 Particulars: higher = more signal, called active from +8 up or from −8 down. (Replicon systems follow genome replication, usually without infectious particles.)
The nature of assay [3]: Pseudomonas biofilm growth suppression – PAO1 strain, BacTiter-Glo luminescence, LB-PBS, primary screen (AID 1144). The following applies: P. aeruginosa PAO1 biofilm, 12 h, higher = more signal.
Assay [4] can be described thus: basal CRE-LacZ reporter activity in PC12 – cell-based, unstimulated, primary screen (AID 1145). The following applies: no forskolin, luminescence, 4.5 h, higher = more signal, called active from +8 up or from −8 down.
Assay [5] in a line: forskolin-driven CRE-LacZ activity in PC12 – cell-based, CRE-LacZ reporter, forskolin-stimulated, primary screen (AID 1146).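 Note: PC12 cells with 6xCRE LacZ reporter stimulated by forskolin 10 µM; beta-galactosidase reporter signal reflecting CREB driven transcription.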 Particulars: luminescence, 4.5 h, higher = more signal, called active from +8 up or from −8 down.
Assay [6] deals with Streptavidin (Streptomyces avidinii) (UniProt P22629). The experiment in a line: compounds binding control protein streptavidin – biophysical, small-molecule microarray, 635/667 nm fluorescence, artefact control for SMM compound annotation, primary screen (AID 1147).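 Note: signal reflects streptavidin binding to arrayed compounds as a control protein.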 The following applies: higher = more signal.
Assay [7] in a line: probe aInhba binding on compound microarray – biochemical, small-molecule microarray, 635/667 nm fluorescence, primary screen (AID 1148).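 Note: score merges 667nm spot fluorescence with signal-to-noise for antibody binding to printed compounds.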 Particulars: higher = more signal.
Assay [8] has as its target Torsin-1A (Homo sapiens) (UniProt O14656). In words: TOR1A wild-type binding on microarray – cell lysate, small-molecule microarray, lysate, 635/667 nm, primary screen (AID 1149). Particulars: COS7 hTOR1A-WT lysate, 635 nm fluorescence, higher = more signal.
Assay [9] shares this target. In words: torsin A mutant lysate binding on microarrays – cell lysate, small-molecule microarray, COS7 lysate, 635/667 nm fluorescence, primary screen (AID 1150).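 Note: score pools 667 nm emission and signal to noise measuring lysate protein binding.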 Particulars: COS7 hTOR1A mutant lysate, 635 nm fluorescence, higher = more signal.
In assay [10] the test system is Sonic hedgehog protein (Shh). The experiment in a line: Sonic hedgehog microarray binding compounds – biochemical, small-molecule microarray, 635/667 nm fluorescence, primary screen (AID 1151).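 Note: Shh protein binding to compounds spotted on small-molecule microarray slides; score combines spot fluorescence intensity with signal-to-noise across triplicate slides.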 Particulars: 635 nm fluorescence, higher = more signal.
A short description of assay [11]: optical density shifts of acrAB sulA E. coli – strain DRC41, OD650, 48 h, E. coli filamentation inducer project, primary screen (AID 1152).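 Note: E. coli MC1000 strain DRC41 lacking acrAB efflux pump and sulA.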 The following applies: higher = more signal, called active from +8 up or from −8 down.
The nature of assay [12]: probe aLefty1 binding on compound microarray – biochemical, small-molecule microarray, 635/667 nm fluorescence, primary screen (AID 1153).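 Note: score merges spot fluorescence with signal-to-noise ratio from the scanned slide images.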 Particulars: higher = more signal.
Assay [13] in a line: plasmodial surface anion channel blockers, osmotic lysis – cell-based, P. falciparum Indochina, OD700, 1 h, primary screen (AID 1154). Particulars: P. falciparum Indochina infected RBC osmotic lysis, higher = more signal, called active from +8 up or from −8 down.
Assay [14] is described as follows: plasmodial surface anion channel blockers, osmotic lysis – cell-based, P. falciparum Indochina, OD700, 2 h, primary screen (AID 1155).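 Note: lysis reports solute entry through the parasite surface anion channel PSAC.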 Particulars: P. falciparum Indochina infected erythrocytes, higher = more signal, called active from +8 up or from −8 down.
Assay [15] is described as follows: changes in parasitized red cell lysis, either direction – P. falciparum Indochina, OD700, 3 h, PSAC antagonist project, primary screen (AID 1156). Particulars: P. falciparum-infected erythrocytes, osmotic lysis, higher = more signal, called active from +8 up or from −8 down.
Assay [16] can be described thus: plasmodial surface anion channel blockers, osmotic lysis – cell-based, P. falciparum Indochina, OD700, 18 h, primary screen (AID 1157). Particulars: P. falciparum Indochina infected erythrocytes, osmotic lysis OD700, 18 h; higher = more signal, called active from +8 up or from −8 down.
Assay [17] can be described thus: S6 kinase pathway phospho-S6 level changes – cell-based, A549, cytoblot, luminescence, serum-stimulated, primary screen (AID 1158).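 Note: serum-stimulated A549 lung adenocarcinoma cells; signal is phosphorylated S6 detected by cytoblot immunostaining with HRP secondary.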 Particulars: 5 h, higher = more signal.
In assay [18] the target is NADPH oxidase 2 (Homo sapiens) (UniProt P04839). The experiment in a line: compounds shifting NOX2 Amplex Red fluorescence – cell-based, HEK293-NOX2, PMA-stimulated, NOX inhibitor project, primary screen (AID 1159). Note: test concentration not given here. Particulars: 45 min, higher = more signal, called active from +8 up or from −8 down.
Assay [19] concerns the target NADPH oxidase 4 (Homo sapiens) (UniProt Q9NPH5). In words: compounds shifting NOX4 Amplex Red fluorescence – cell-based, HEK293-NOX4, tetracycline-induced, NOX inhibitor project, primary screen (AID 1160). The following applies: HEK293-NOX4, Amplex Red H2O2 fluorescence, 45 min; higher = more signal, called active from +8 up or from −8 down.
Assay [20] concerns the target NADPH oxidase 5 (Homo sapiens) (UniProt Q96PH1). In words: compounds shifting NOX5 Amplex Red fluorescence – cell-based, HEK293-NOX5, NOX inhibitor project, primary screen (AID 1161). Particulars: HEK293-NOX5, ionomycin, 45 min, higher = more signal.

Molecules are shown by their SMILES. The source made the active and inactive calls. Unless noted, the rule behind the calls is not given here.

Torsin-1A (Homo sapiens), sequence (O14656 whole entry, looked up): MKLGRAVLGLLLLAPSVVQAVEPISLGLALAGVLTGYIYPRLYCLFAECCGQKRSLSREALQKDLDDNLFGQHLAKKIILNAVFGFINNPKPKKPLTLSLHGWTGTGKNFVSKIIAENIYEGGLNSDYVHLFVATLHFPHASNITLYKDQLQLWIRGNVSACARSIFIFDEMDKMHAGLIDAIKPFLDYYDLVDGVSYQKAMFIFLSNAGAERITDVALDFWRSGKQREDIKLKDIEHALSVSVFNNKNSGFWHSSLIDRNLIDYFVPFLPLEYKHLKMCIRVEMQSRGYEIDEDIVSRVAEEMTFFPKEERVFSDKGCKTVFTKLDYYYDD
NADPH oxidase 2 (Homo sapiens), sequence (P04839 whole entry, looked up): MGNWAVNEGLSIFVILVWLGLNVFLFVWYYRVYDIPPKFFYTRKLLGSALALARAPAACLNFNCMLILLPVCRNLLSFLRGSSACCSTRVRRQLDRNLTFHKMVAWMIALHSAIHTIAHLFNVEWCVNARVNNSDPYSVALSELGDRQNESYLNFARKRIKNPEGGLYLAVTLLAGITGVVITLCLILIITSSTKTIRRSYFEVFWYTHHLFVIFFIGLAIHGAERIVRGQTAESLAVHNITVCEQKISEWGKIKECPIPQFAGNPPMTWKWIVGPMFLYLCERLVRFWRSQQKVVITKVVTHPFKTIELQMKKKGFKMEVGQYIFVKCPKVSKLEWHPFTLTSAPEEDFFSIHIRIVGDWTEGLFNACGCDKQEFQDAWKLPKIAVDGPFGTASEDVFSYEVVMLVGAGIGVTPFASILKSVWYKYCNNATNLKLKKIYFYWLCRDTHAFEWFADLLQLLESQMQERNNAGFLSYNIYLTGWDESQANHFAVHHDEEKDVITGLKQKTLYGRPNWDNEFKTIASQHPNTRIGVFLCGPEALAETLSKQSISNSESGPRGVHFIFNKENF
NADPH oxidase 5 (Homo sapiens), sequence (Q96PH1 whole entry, looked up): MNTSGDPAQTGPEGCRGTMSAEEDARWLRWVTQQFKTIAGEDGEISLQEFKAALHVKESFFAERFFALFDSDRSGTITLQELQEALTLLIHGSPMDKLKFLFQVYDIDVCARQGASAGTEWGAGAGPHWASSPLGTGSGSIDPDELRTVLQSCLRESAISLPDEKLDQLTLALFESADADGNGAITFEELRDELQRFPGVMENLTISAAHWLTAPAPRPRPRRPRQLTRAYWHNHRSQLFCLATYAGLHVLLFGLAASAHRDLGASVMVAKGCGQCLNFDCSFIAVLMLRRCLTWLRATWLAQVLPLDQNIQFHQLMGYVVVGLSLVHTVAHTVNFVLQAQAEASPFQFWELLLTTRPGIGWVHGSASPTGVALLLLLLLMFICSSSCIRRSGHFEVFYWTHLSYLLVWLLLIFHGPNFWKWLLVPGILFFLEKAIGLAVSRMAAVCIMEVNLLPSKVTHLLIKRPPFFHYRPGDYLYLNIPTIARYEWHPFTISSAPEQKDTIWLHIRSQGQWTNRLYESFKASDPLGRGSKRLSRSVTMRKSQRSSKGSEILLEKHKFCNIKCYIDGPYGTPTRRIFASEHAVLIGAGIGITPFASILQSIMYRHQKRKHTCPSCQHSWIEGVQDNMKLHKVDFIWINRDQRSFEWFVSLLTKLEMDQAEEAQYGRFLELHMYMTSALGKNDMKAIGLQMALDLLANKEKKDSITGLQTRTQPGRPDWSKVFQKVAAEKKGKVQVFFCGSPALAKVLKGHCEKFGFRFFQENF
NADPH oxidase 4 (Homo sapiens), sequence (Q9NPH5 whole entry, looked up): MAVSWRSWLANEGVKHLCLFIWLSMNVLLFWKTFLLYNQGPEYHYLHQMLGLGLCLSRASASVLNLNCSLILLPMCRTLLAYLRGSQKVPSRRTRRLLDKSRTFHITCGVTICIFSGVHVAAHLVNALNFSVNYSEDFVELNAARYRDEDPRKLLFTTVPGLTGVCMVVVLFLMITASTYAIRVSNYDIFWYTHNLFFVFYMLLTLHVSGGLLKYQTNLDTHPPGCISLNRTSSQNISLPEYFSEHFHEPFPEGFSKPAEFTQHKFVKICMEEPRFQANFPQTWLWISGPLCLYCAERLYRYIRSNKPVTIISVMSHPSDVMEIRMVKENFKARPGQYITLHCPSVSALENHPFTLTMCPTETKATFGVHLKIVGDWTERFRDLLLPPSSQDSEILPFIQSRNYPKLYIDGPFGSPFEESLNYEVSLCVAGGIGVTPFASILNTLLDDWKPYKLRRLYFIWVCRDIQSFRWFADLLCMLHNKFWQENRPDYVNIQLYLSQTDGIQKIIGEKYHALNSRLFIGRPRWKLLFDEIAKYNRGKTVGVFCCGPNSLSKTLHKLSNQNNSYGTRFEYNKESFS
Streptavidin (Streptomyces avidinii), sequence (P22629 whole entry, looked up): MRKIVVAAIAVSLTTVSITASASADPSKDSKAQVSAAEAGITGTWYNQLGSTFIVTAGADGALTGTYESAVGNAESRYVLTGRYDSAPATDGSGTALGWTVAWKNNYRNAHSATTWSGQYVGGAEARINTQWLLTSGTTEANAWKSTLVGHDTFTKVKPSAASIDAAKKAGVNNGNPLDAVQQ

For `Cc1ccc(S(=O)(=O)N2[C@@H](c3ccccc3)C(C(=O)O)=CC[C@H]2c2ccccc2)cc1`, the composite z-score is 0.105 in [1]; 0.263 in assay [6]; 0.0631 in assay [7]; 0.195 in assay [8]; -0.0024 in assay [9]; -0.497 in assay [10]. Moreover, the composite z-score in assay [12] was -0.0501. Moreover, the z-score is -0.498 (inactive) in assay [2]; 0.0815 (inactive) in assay [3]; 0.0707 (inactive) in [4]; -0.303 (inactive) in assay [5]; -1.57 (inactive) in assay [11]; 0.432 (inactive) in assay [13]. Further, the z-score in assay [14] was 0.798 (inactive); in [15], 0.605 (inactive); in assay [16], 0.83 (inactive); in assay [17] it was -0.259; in assay [18] it was -0.127 (inactive); in [19], -0.375 (inactive). In addition, the z-score in [20] was -2.32.
Turning to `CCc1cccc(NC(=O)O[C@H]2[C@H](OC(=O)Nc3ccccc3)[C@@H](OC(=O)Nc3ccccc3)[C@@H](OC)O[C@@H]2CO)c1`, the composite z-score in assay [1] is 0.73; in [6], 0.39; in assay [7] it was 0.0785; in [8], 2.73; in assay [9] it was 0.896; in [10] it was 1.72. The compound further gave a composite z-score in [12] of 0.424. The z-score in assay [2] is -5.6 (inactive); in assay [3], -0.944 (inactive); in assay [4], 0.344 (inactive); in assay [5], -1.9 (inactive); in assay [11] it was 0.172 (inactive); in [13], 5.28 (inactive). The z-score in assay [14] was 1.13 (inactive); in assay [15] it was -0.298 (inactive); in assay [16] it was 0.667 (inactive); in assay [17] it was 0.211; in assay [18], -6.71 (inactive); in assay [19] it was -1.24 (inactive). Further, the z-score in assay [20] was -2.35.
Turning to `CCOC(=O)C1=CCC(c2cccc3ccccc23)N(S(=O)(=O)c2ccc(C)cc2)C1` (stereo not given), the composite z-score is 0.204 in [1]; 1.12 in assay [6]; 0.201 in [7]; 0.334 in assay [8]; 0.216 in assay [9]; -0.717 in assay [10]. The compound further registered a composite z-score in assay [12] of 0.071. Moreover, the z-score in assay [2] is -3.85 (inactive); in assay [3], 0.00942 (inactive); in assay [4], -0.826 (inactive); in assay [5], -0.0663 (inactive); in assay [11], -0.894 (inactive); in assay [13], 1.49 (inactive). For the same compound, the z-score in [14] was 0.902 (inactive); in assay [15] it was -1.54 (inactive); in [16], 0.411 (inactive); in assay [17], -0.415; in [18] it was 1.42 (inactive); in assay [19], 1.17 (inactive). For the same compound, the z-score in [20] came to 1.49.
With `O=C1c2ccccc2[C@@]2(Cc3ccccc3N(CC(F)(F)F)C2=O)[C@H](c2ccc(CO)cc2)N1C1CCCCC1`, the composite z-score was 0.327 in [1]; -0.256 in assay [6]; 0.207 in [7]; 0.17 in assay [8]; -0.309 in [9]; 0.522 in assay [10]. For the same compound, the composite z-score in assay [12] was determined as 0.062. In addition, the z-score is -0.323 (inactive) in [2]; 0.00188 (inactive) in [3]; -0.168 (inactive) in assay [4]; -0.838 (inactive) in [5]; 0.969 (inactive) in [11]; 0.856 (inactive) in [13]. Further, the z-score in assay [14] is 0.81 (inactive); in [15], 0.0811 (inactive); in assay [16], 0.427 (inactive); in assay [17], 0.0443; in [18], 0.161 (inactive); in assay [19] it was -0.501 (inactive). Also, the z-score in assay [20] is 0.239.
